Source: PubChem BioAssay
A selection: hits, their analogues and other compounds. The true share with any hit is near 20%.
HCMV antiviral: qHTS Assay for inhibitors of the human cytomegalovirus (HCMV); HFF cells, HCMV-luciferase reporter, 72 h; hits give low values; 4.5% of 410,000 active; activity change, negative = inhibition, % at 57.5 µM; AID 1259415, 2018; in the data active = activity change below about -60%; inconclusive = no clear call, values can overlap the other calls; inactive = above about -39%
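HFF cells seeded 16 h at 37C, treated with compounds, infected with luciferase-reporter HCMV at MOI 1 PFU/cell; luciferase read at 72 h post infection, normalized to buffer-only and Salinomycin controls.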
Pf growth 48h: Primary qHTS for delayed death inhibitors of the malarial parasite plastid, 48 hour incubation; AID 504832, 2011; Potency, µM (titrated, usually from 28.7 µM), actives largely listed as inhibitors; 5.9% of 310,000 active; P. falciparum luciferase growth in erythrocytes, 48 h
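Luminescence readout; reporter = integrated firefly luciferase in P. falciparum. RBC culture at 2% hematocrit, 0.1% parasitemia final, 37 C/5% CO2; decreased signal taken as growth inhibition.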
Shiga toxin inh: A qHTS for Small Molecule Inhibitors of Shiga Toxin; inhibition, % at 38.7 µM; Vero cells, Shiga toxin protein synthesis inhibition reporter; 9.2% of 290,000 active; AID 2315, 2010; in the data active = inhibition mostly above about 28%, no sharp cut-off; inactive = mostly below about 43%
Cycloheximide cs: Cycloheximide Counterscreen for Small Molecule Inhibitors of Shiga Toxin | cell reporter, cycloheximide protein synthesis inhibition counterscreen | max response, % | 12% of 300,000 active; in the data active = max response mostly above about 13%, no sharp cut-off; inactive = mostly below about 14%; note: read at 38.3 µM for the half of the compounds with a filed dose
Pf growth 96h: Primary qHTS for delayed death inhibitors of the malarial parasite plastid, 96 hour incubation; P. falciparum luciferase reporter growth, 96 h; Potency, µM (titrated, usually from 28.7 µM), actives largely listed as inhibitors; 6.9% of 320,000 active; AID 504834, 2011
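Erythrocytes infected with luciferase-expressing P. falciparum were dispensed at 2% hematocrit and 0.05% parasitemia (final), then incubated with compounds 96 hours at 37 C in 5% CO2. Luminescence after detection reagent addition reported growth.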
Large screens that a line does not name were inactive; ! = a repeat was not active. Unless noted, calls come from the whole dose curve; as a rule, active = well fitted inhibition curve with a large enough effect; inconclusive = small, poorly fitted or top-dose-only effect, or another doubt; inactive = no such curve, though single readings can be large or run the other way.

Cc1cccc(OCC(=O)Nc2cccc3cccnc23)c1C	none (no result: Pf growth 48h, Shiga toxin inh, Cycloheximide cs, Pf growth 96h)
O=C(CSc1nncn1-c1ccccc1F)NC1CCCCC1	none (no result: Shiga toxin inh, Cycloheximide cs)
COc1ccc(NC(=O)CSc2nnc(NC(=O)Nc3ccccc3)s2)c(OC)c1	none (no result: Pf growth 48h, Shiga toxin inh, Cycloheximide cs, Pf growth 96h)
CCOc1ccc(C(=O)NCCC(=O)N2CCC3(CC2)NCCc2[nH]cnc23)cc1OCC	none
CCCNC(=O)Nc1ccc(C(F)(F)F)cc1	Shiga toxin inh 43.2, Cycloheximide cs 17.9, Pf growth 96h inconclusive
COc1cc(/C=C2\C(=O)N(CCC#N)N=C2C)ccc1OCC(=O)Nc1ccccc1	Shiga toxin inh 65.7, Cycloheximide cs 62.9
CCCC[C@H]1CCCO[C@@](C(=O)NCc2ccccn2)(C(F)(F)F)C1	none (no result: HCMV antiviral, Pf growth 48h, Pf growth 96h)
Cc1ccnc(NC(=O)Nc2ccc(Br)cc2Cl)c1	Shiga toxin inh 91.0, Cycloheximide cs 47.2
CCc1cc(C(=O)N2CCCC(N3CCN(c4cccc(C(F)(F)F)c4)CC3)C2)n(C)n1 (centres undefined)	HCMV antiviral inconclusive, Pf growth 48h inconclusive
O=C(NCC1CCCO1)c1ccccc1-c1nc(-c2ccc(Cl)cc2)no1 (centres undefined)	Cycloheximide cs 12
COc1ccc2sc(-c3ccccc3OC)c(-c3ccc(O)cc3)c2c1	Pf growth 48h inconclusive, Pf growth 96h 2.33µM (no result: Shiga toxin inh, Cycloheximide cs)
O=C(O)c1ccc(Oc2ccc([N+](=O)[O-])cc2)c([N+](=O)[O-])c1	none (no result: Pf growth 48h, Shiga toxin inh, Cycloheximide cs, Pf growth 96h)
CCCC(C)C(=O)Nc1ccc(Cl)cn1 (centres undefined)	Shiga toxin inh 47, Cycloheximide cs 8.0 (no result: Pf growth 96h)
CCOc1cc(N2CCOCC2)c(OCC)cc1NC(=O)COC(=O)c1ccc(OC)c([N+](=O)[O-])c1	none (no result: Pf growth 48h, Shiga toxin inh, Cycloheximide cs, Pf growth 96h)
COCCn1c(C)cc(O)c(C(c2ccccc2)N2CCN(CCO)CC2)c1=O (centres undefined)	none (no result: Pf growth 48h, Shiga toxin inh, Cycloheximide cs, Pf growth 96h)
CC(C)n1nnnc1SCC(=O)Nc1ccc2c(c1)OCCO2	Shiga toxin inh 117, Cycloheximide cs 57
Cc1ccc(N=Nc2ccc(N)cc2C)c(S(N)(=O)=O)c1	Shiga toxin inh 94, Cycloheximide cs 65
CSc1ccc(NC(=O)Nc2cc(C)ccn2)cc1	Shiga toxin inh 171.2, Cycloheximide cs 55.4
COc1ccc(/C=C/c2cc(C(F)(F)F)[nH]c(=O)n2)cc1OC	HCMV antiviral -94.5, Pf growth 48h inconclusive
CCn1c(COc2ccccc2C)nnc1SCC(=O)N1CCCCC1	Pf growth 48h inconclusive, Pf growth 96h 7.4µM
C/C(=N\N1CCN(Cc2ccc(Cl)cc2)CC1)c1ccc([N+](=O)[O-])cc1	none
O=C(O)c1c2c(nc3ccccc13)CCCCC2	Pf growth 96h inconclusive
O=C(C[C@H]1C=C[C@@H](NS(=O)(=O)c2ccccc2)[C@@H](CO)O1)NCc1ccc(Cl)c(Cl)c1	none (no result: Pf growth 48h, Shiga toxin inh, Cycloheximide cs, Pf growth 96h)
COc1cccc(NC(=S)NC(Cc2ccccc2)c2ccccc2)c1 (centres undefined)	none (no result: Pf growth 48h, Shiga toxin inh, Cycloheximide cs, Pf growth 96h)
CCC1CCCCN1CCCNC(=O)c1ccc2c(c1)N(Cc1cccc(Cl)c1)C(=O)c1ccccc1S2(=O)=O (centres undefined)	HCMV antiviral -98 (no result: Pf growth 48h, Shiga toxin inh, Cycloheximide cs, Pf growth 96h)
O=C(NN=Cc1ccc(Cl)cc1Cl)c1ccccc1	none (no result: Pf growth 48h, Shiga toxin inh, Cycloheximide cs, Pf growth 96h)
O=C(Nc1nc(-c2ccc(F)c(F)c2)cs1)c1ccc(OCC2CCCO2)cc1 (centres undefined)	HCMV antiviral -69.3
N#C/C(=N\Nc1ccccc1[N+](=O)[O-])C(=N)N1CCCCC1	Shiga toxin inh 67, Cycloheximide cs 31
O=c1nc2n(c3cccc(Cl)c13)CCCCC2	none
O=C(Nc1cccc(Cl)c1Cl)C1CC(=O)N(c2ccc(Br)cc2)C1 (centres undefined)	HCMV antiviral -91.7, Pf growth 96h 10.4µM
Cc1nnc(SCc2ccc(C(=O)Nc3cc(Cl)ccc3C)cc2)s1	HCMV antiviral inconclusive, Pf growth 96h inconclusive
S=C(N/N=C/c1ccc(Cl)cc1)N1CCOCC1	Shiga toxin inh 97.4, Cycloheximide cs 41.0
COc1ccc(OC)c(NC2=NC3(CCCCC3)N=C(N)N2)c1	Pf growth 48h inconclusive
COc1ccc(/C=C/C(=O)Nc2cccc(F)c2)cc1	none (no result: Pf growth 48h, Shiga toxin inh, Cycloheximide cs, Pf growth 96h)
COc1cccc(/C=N/NC(=O)CNC(=O)COc2cccc(C)c2)c1O	Pf growth 48h 2.94µM
COCCNc1nc(N2CCCCC2)c2cnn(C)c2n1	none
COc1ccc(NC(=S)Nc2cc(C)cc(C)n2)cc1OC	Cycloheximide cs 21, Pf growth 96h inconclusive
O=C(COc1ccccc1)NCCSCc1ccco1	none
CCOc1ccccc1N(CC(=O)NC1CCCCC1)S(=O)(=O)c1ccccc1	Pf growth 48h inconclusive, Pf growth 96h inconclusive
Cc1ccc(NC(=O)c2ccc(CSc3nnc(C)s3)cc2)c(C)c1	Shiga toxin inh 97, Cycloheximide cs 43
Cc1onc(-c2ccccc2)c1C(=O)OCC(=O)N1CCC(C)CC1	Pf growth 48h inconclusive (no result: Shiga toxin inh, Cycloheximide cs)
C/C(=N\NC(=O)c1cc(C(C)C)[nH]n1)c1ccco1	Shiga toxin inh 138.3, Cycloheximide cs 66.7
O=C(C1COc2ccccc2O1)N1CCN(c2ccccc2F)CC1 (centres undefined)	Pf growth 48h 11.7µM, Pf growth 96h inconclusive
O=C(COc1ccc(F)cc1Cl)Nc1ccc(N2CCOCC2)cc1N1CCOCC1	Pf growth 48h 9.3µM, Pf growth 96h inconclusive (no result: Shiga toxin inh, Cycloheximide cs)
CCC(=O)N1CCc2cc(S(=O)(=O)NCCC(=O)NC(C)c3ccccc3)ccc21 (centres undefined)	none (no result: Pf growth 48h, Shiga toxin inh, Cycloheximide cs, Pf growth 96h)
N#C/C(=N/Nc1ccc([N+](=O)[O-])cc1)C(=N)N1CCCCC1	Shiga toxin inh 104, Cycloheximide cs 31, Pf growth 96h inconclusive
COc1ccc(OC)c(Nc2nc(NCCO)c3ccccc3n2)c1	Pf growth 48h 2.1µM, Pf growth 96h inconclusive
C/C(=N\NC(=O)c1ccncc1)c1ccc(N(C)C)cc1	none
COc1ccccc1OCC(=O)Nc1ncc(C)s1	none (no result: Shiga toxin inh, Cycloheximide cs)
CCn1c(=O)cc(OCC(=O)NCc2ccccc2Cl)c2ccccc21	none (no result: Pf growth 48h, Shiga toxin inh, Cycloheximide cs, Pf growth 96h)
COc1cccc(NC(=O)c2ccc(-n3cccn3)nc2)c1	Shiga toxin inh 26, Cycloheximide cs 40, Pf growth 96h inconclusive
O=C(NC(NC(=S)Nc1cccc(Cl)c1)C(Cl)(Cl)Cl)OCc1ccccc1 (centres undefined)	HCMV antiviral inconclusive, Pf growth 48h inconclusive, Pf growth 96h inconclusive
Fc1ccc(Nc2ccc(-c3ccc(F)cc3)nn2)cc1	Shiga toxin inh 63, Cycloheximide cs 50
COc1c(Cl)cc(Cl)cc1/C=C/C(=O)c1ccc(NC(=O)c2cccs2)cc1	HCMV antiviral -99, Pf growth 48h 5.2µM, Shiga toxin inh 40, Cycloheximide cs 30
CCC(C(=O)Nc1ccccc1Cl)n1nc(C)c2c(C)n(-c3ccccc3)nc2c1=O (centres undefined)	HCMV antiviral -80.1, Pf growth 48h inconclusive
CCOC(=O)c1c(C)[nH]c(C)c1C(=O)CN1C(=O)NC(CC(C)C)C1=O (centres undefined)	Pf growth 48h 9.3µM (no result: HCMV antiviral)
Cn1ccc2c(N3CCC3)cc3c(c21)C1CCC3O1 (centres undefined)	none (no result: Pf growth 48h, Shiga toxin inh, Cycloheximide cs, Pf growth 96h)
CCNc1nc(NC(C)(C)C)nc(N2CCCCC2)n1	HCMV antiviral -72.4, Pf growth 48h inconclusive
O=[N+]([O-])c1ccc(S(=O)(=O)CC2CSc3nc4ccccc4n32)cc1 (centres undefined)	HCMV antiviral -79
C=CCn1c(SCC(=O)N2CCCC2)nc2c([nH]c3ccccc32)c1=O	none
COc1ccc(C(c2c(O)ccc3ccccc23)N2CCOCC2)c(OC)c1 (centres undefined)	HCMV antiviral inconclusive, Shiga toxin inh 65.0, Pf growth 96h inconclusive
CCC1CCC2(CC1)NNC(=S)NN2	HCMV antiviral -62, Pf growth 96h inconclusive (no result: Pf growth 48h)
